This is a sample that favours compounds with a hit; in the whole collection about 7.9% have one here.
KB-V1 cytotox = kills drug-selected multidrug resistant KB-V1 cells. KB-V1 MDR cells viability, CellTiter-Glo, 72 h. Potency, µM (top dose mostly 46.1 µM), actives largely listed as cytotoxic. 400,000 tested, 3.4% active. AID 1347076; further: on the % scale 0 is the no-effect control and ±100 the full control effect; nearly all actives have a fitted effect of over 60% in size
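Potencies derive from concentration-effect curves fitted to normalized luminescence (CellTiter-Glo) of KB-V1 cells treated for 72 h at 37 degrees C in phenol-red-free DMEM containing 10% FBS.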
SW480 rerep = induces DNA re-replication in SW480 colon adenocarcinoma cells | SW480 DNA re-replication, Hoechst DNA content imaging, 48 h | Potency, µM (doses to about 46.1 µM), inactives show at the highest dose re-replication activation, actives largely listed as activators | 340,000 tested, 1.8% active | AID 624297; further: % of control where 0% means no effect; nearly all actives have a fitted effect of over 55% in size
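Hoechst fluorescence of nuclei (405 nm excitation, 500-530 nm emission) measured by plate-scanning imager after 48 hr compound exposure at 37 C; re-replication scored as increased number of nuclei with elevated intensity.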
MCF10A rereplic = inducers of DNA re-replication in MCF 10A breast cells; MCF 10A DNA re-replication, Hoechst nuclear intensity, 48 h; Potency, µM (series often up to 46.1 µM), for inactives: top-dose activity, positive = re-replication, most hits filed as activators; 350,000 tested, 2.9% active; further: % of control where 0% means no effect; nearly all actives have a fitted effect of over 50% in size
HT1080-NT tox = kills 2HG-producing HT-1080-NT fibrosarcoma cells | HT-1080-NT fibrosarcoma viability, CellTiter-Glo ATP luminescence, 48 h | Potency, µM (series often up to 46.1 µM), inactives show at the top dose activity, negative = less viability, usual class: cytotoxic | AID 686970 | 360,000 tested, 1.6% active;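 further: NT is the 2HG producing partner of a matched IDH1 knockdown line; 0% = DMSO-treated cells and -100% = media-only wells without cells; nearly all actives have a fitted effect of over 55% in size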
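Viability of the 2HG-overproducing fibrosarcoma line after 48 hours of compound exposure at 37 degrees C was determined by luminescence with CellTiter-Glo, and concentration-effect curves were then fitted and categorized.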
KB-3-1 cytotox = KB-3-1 parental cell cytotoxicity; AID 1347075; KB-3-1 viability, CellTiter-Glo ATP luminescence, 72 h; Potency, µM (doses to about 46.1 µM), actives largely listed as cytotoxic; 400,000 tested, 1.4% active; further: on the % scale 0 is the no-effect control and ±100 the full control effect; nearly all actives have a fitted effect of over 60% in size
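Luminescent ATP read-out (CellTiter-Glo) measures survival of drug-naive KB-3-1 cells after 72 h compound exposure at 37 °C. Titration series was screened from lowest to highest concentration, with DMSO vehicle plates as background controls.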
HT1080 IDH1KD tx = toxicity to HT-1080 IDH1 knockdown cells (counter line). Potency, µM (titrated, usually from 46.1 µM), without a hit: at the top dose activity, negative = toxicity, actives largely listed as cytotoxic. 360,000 tested, 2% active. HT-1080 IDH1 knockdown viability, ATP luminescence, 48 h. AID 686971;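 further: 0% = DMSO wells and -100% = cell-free medium wells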
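Using the IDH1-knockdown HT-1080 line run in the same batch and compound series as the NT line, viability after 48 h at 37 °C was determined by CellTiter-Glo luminescence and expressed as % activity.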
* hit, by the source's call; i = inactive; ? = inconclusive; nt = no result shown; ! = repeats disagree; [ ] = another dose, or the depositor's remark. The call rests on the fitted dose curve; in most records, active means well fitted curve in the direction sought with a large enough effect; inconclusive means small, poorly fitted or top-dose-only effect, or another doubt; inactive means no such curve, though single readings can be large; an effect the other way counts as inactive or inconclusive. Potency means the concentration at half of the fitted maximal effect.

SMILES | KB-V1 cytotox | SW480 rerep | MCF10A rereplic | HT1080-NT tox | KB-3-1 cytotox | HT1080 IDH1KD tx
O=C(N/N=C1\CCCc2c1[nH]c1ccc(Cl)cc21)c1ccncc1 | i | 27% | 21% | ? | ? | ?
COc1cccc(CN(C(=O)c2oc3ccc(Br)cc3c2C)C2CCS(=O)(=O)C2)c1 (configuration not stated) | i | nt | nt | nt | i | nt
CCOC(=O)c1cc2cc(OC)ccc2n1C1CCN(CCc2ccccc2)CC1 | i | nt | nt | ? | ? | 18µM*
CC(=O)Nc1ccc2nc(-c3cc(C)ccc3C)[nH]c2c1 | 16µM* | nt | nt | nt | ? | nt
CC(C)c1cccc(-c2ccc3c(c2)S(=O)(=O)c2cccc(C(=O)NCc4ccccc4Cl)c2C3=O)c1 | i | -97% | ? | 14% | 6.5µM* | 4%
COc1ccc(NC(=O)c2sc(=O)n(Cc3ccc(F)c(Cl)c3)c2C)cc1OC | ? | nt | nt | -12% | 4.6µM* | ?
O=C(Nn1c(COc2ccccc2)nc2ccccc2c1=O)C(Cl)(Cl)Cl | i | 18µM* | ? | 0% | i | -8%
CCOC(=O)c1cc(C(=O)NN)c(C)nc1C | i | ? | 7% | 3% | i | 17%
COc1ccccc1CNC(=O)[C@@H]1CCCN1C(=O)C1CCN(S(=O)(=O)c2ccc(C)cc2)CC1 | 16µM* | -1% | 0% | -5% | i | -11%
Cc1[nH]n2c(=O)c3c(nc2c1-c1ccc(Cl)cc1)CCC3 | ? | -13% | ? | -11% | 8.2µM* | -12%
N#Cc1c(N)nc(N)nc1Nc1ccc(Br)cc1 | 13µM* | 3% | 4% | -3% | ? | 1%
CCCCCCc1cc2cc(S(=O)(=O)c3ccc(F)cc3)c(=O)oc2cc1O | ? | 4.6µM* | 2.3µM* | ? | i | ?
O=C(Cn1c(-c2cccs2)cc2cc(Cl)ccc21)N1CCCCC1 | i | nt | nt | nt | i | nt
O=C(c1ccc2c(c1)OCCO2)C1CCN(C(=O)Nc2ccc(F)cc2)CC1 | 23µM* | 13% | 4% | -9% | i | -4%
O=c1[nH]c(N/N=C\c2ccc3c(c2)OCO3)nc2ccccc12 | i | 4% | 19% | 2% | ? | -11%
CCOc1ccccc1CNC(=O)c1ccc(Sc2ccc(Cl)cc2)c(NC(C)=O)c1 | 18µM* | ? | 20% | 0% | i | 3%
Cc1ccc(C)c(NC(=S)NCc2ccc3[nH]c4c(c3c2)CCCC4)c1 | ? | ? | ? | ? | ? | -20%
CCc1ccc(C(O)c2ncc(-c3cccc(F)c3)[nH]2)cc1 (configuration not stated) | i | nt | nt | -25% | i | -16%
COc1ccccc1N1CCc2c(C)nc3c(OC)cccc3c21 | 21µM* | -3% | 17% | ? | ? | ?
O=C(O)c1cccc(NS(=O)(=O)c2ccc3c(c2)C(=O)c2ccccc2C3=O)c1 | i | -4% | 8% | 1% | i | 6%
COc1ccc(CNC(=O)CSCc2nc(-c3ccccc3C)oc2C)cc1 | i | nt | nt | nt | i | nt
CCOC(=O)c1c(C)n(C)c2ccc(OCC(O)Cn3c(C)nc4ccccc43)cc12 (configuration not stated) | 13µM* | 15% | ? | -26% | i | ?
CCN(CC)C(=O)CN1C(=O)COc2ccc(S(=O)(=O)N3CCOCC3)cc21 | ? | nt | nt | nt | i | nt
CCn1c(=O)n(-c2ccc3c(c2)OCO3)c2nc(-c3ccc(C(C)C)cc3)nc(C(N)=O)c21 | i | nt | nt | nt | i | nt
Cn1c(=O)c2cc(NC(=O)NCc3ccccc3)ccc2n1C/C=C/c1ccccc1 | i | nt | nt | 8.2µM* | ? | 8.2µM*
SMILES | KB-V1 cytotox | SW480 rerep | MCF10A rereplic | HT1080-NT tox | KB-3-1 cytotox | HT1080 IDH1KD tx
C1=C(CCNc2ncnc3c2[nH]c2ccccc23)CCCC1 | ? | 10% | ? | 26µM* | 5.2µM* | 26µM*
CC(=O)NC(Cc1cccc(F)c1)C(=O)NC1CCN(c2ncccc2[N+](=O)[O-])CC1 (configuration not stated) | i | -9% | 2% | 2% | i | -1%
CCOc1ccc2[nH]c(=O)c(CN(Cc3ccco3)Cc3nnnn3Cc3ccccc3)cc2c1 | ? | -1% | ? | 4% | i | -30%
COc1ccccc1CNc1cc(-c2ccccc2)ccc1OC | ? | 9% | ? | 11% | i | 1%
O=C(NC1CCCC1)C1c2ccccc2OCC(=O)N1Cc1cccnc1 (configuration not stated) | i | nt | nt | -2% | i | 3%
CCN(CC)c1cc(C(F)(F)F)nc(-c2ccccn2)n1 | 18µM* | ? | ? | ? | i | ?
COc1ccc(NC(=O)Cn2nnc(C(=O)NCc3ccccc3)c2N)c(OC)c1 | i | ? | 16µM* | ? | ? | ?
O=C1c2cccc(NCCCNCCO)c2C(=O)c2cccc(NCCCNCCO)c21 | ? | 2% | -6% | ? | ? | 16µM*
CS(=O)(=O)c1ccc(C(=O)OCC(=O)Nc2cc(C(F)(F)F)ccc2Cl)cc1[N+](=O)[O-] | i | nt | nt | nt | ? | nt
Cn1c(=N)n(CC(O)c2ccco2)c2ccccc21 (configuration not stated) | i | 2%[9.22 µM] | -4% | 7% | i | 14%
COc1ccc(/C=C/C(=O)c2c(O)ccc3c(C)cc(=O)oc23)cc1 | i | -4% | 21µM* | ? | i | ?
Cc1cccc(Cn2cc(S(=O)(=O)c3ccccc3)c(=O)c3cc(F)c(N4CCOCC4)cc32)c1 | i | nt | nt | nt | i | nt
O=C1Oc2ccccc2C(=O)C1C(CC(O)c1ccc(-c2ccc(Br)cc2)cc1)c1ccccc1 (configuration not stated) | nt | -3% | 30µM* | nt | nt | nt
COc1ccc(-c2cnc3c(NC(C)=O)cc(-c4ccccc4OC)cn23)cc1OC | ? | nt | nt | ? | ? | 26µM*
O=S(=O)(Nc1ccc2oc(-c3ccccc3)nc2c1)c1ccccc1 | i | ? | 21µM* | ? | i | ?
Cc1ccc(C(C)C)c(OCc2ccc(C(=O)N/N=C/c3ccc(O)cc3O)cc2)c1 | ? | ? | ? | 6.5µM* | i | 2.9µM*
CC(CNC(=O)c1sc2ncccc2c1-n1cccc1)c1ccccc1 (configuration not stated) | i | nt | nt | nt | ? | nt
O=C(NCc1ccc(Cl)cc1)c1ccc(-c2ccccc2C(F)(F)F)o1 | i | 0% | 23µM* | 14% | i | -4%

Screening results from PubChem BioAssay.
